The record followed here is PubChem BioAssay (EPA / NIEHS).

Each structure is given as a SMILES string. Active and inactive are the calls of the source. Rule for the calls: active = hit-call score of the fitted dose curve at least 0.9, where 1 is the maximum; inactive = score below 0.9.

Experiment [1] has as its target Bile acid receptor (Homo sapiens) (UniProt Q96RI1). In words: ATG_IR1_CIS: Attagene CIS-FACTORIAL HepG2 Assay for human Nuclear Receptor Subfamily 1 Group H Member 4 (NR1H4), IR1 submotif (AID 2282946). Particulars: IR1 reporter transcription, actives raise or lower the signal. A digest of the protocol:
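HepG2 cells transiently transfected with multiplexed cis-element reporter units read endogenous transcription factor activity. After 24 h compound exposure, reporter mRNA was quantified by RT-PCR, fluorescent labelling, HpaI digestion and capillary electrophoresis; bidirectional fitting versus DMSO baseline.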

The nature of experiment [2]: ATG_GRE_CIS: Attagene CIS-FACTORIAL HepG2 Assay for human Glucocorticoid Response Elements (GRE) (AID 2282947). As to conditions: HepG2 GRE cis-reporter, Attagene multiplex mRNA; actives raise or lower the signal. A digest of the protocol:
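Multiplexed cis-reporter mRNA induction, HepG2, 24 h post-dose. RT-PCR, FAM-labelled, HpaI-digested amplicons by CE. Bidirectional fit vs DMSO.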

A short description of experiment [3]: ATG_ISRE_CIS: Attagene CIS-FACTORIAL HepG2 Assay for human Interferon Regulatory Factor 1 (IRF1) binding to an Interferon-Stimulated Response Element (ISRE) (AID 2282948). Particulars: HepG2 ISRE cis-reporter (Attagene), mRNA transcription readout; actives raise or lower the signal. A digest of the protocol:
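Multiplexed mRNA reporter readout in human liver HepG2 cells: cis-element-driven reporters transfected, compound added for 24 h, transcripts amplified, fluorescently labelled and sized by capillary electrophoresis; curve fitting bidirectional against DMSO.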

The nature of experiment [4]: ATG_M_32_CIS: Attagene CIS-FACTORIAL HepG2 Assay for M32 Transcription Factor (Internal Marker) (AID 2282949).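 Note: background control marker of the multiplexed CIS panel rather than a real target.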 As to conditions: HepG2 Attagene cis-factorial M32 reporter, mRNA; actives raise or lower the signal. An outline of the steps: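 Transient MRTU transfection of HepG2; 24 h compound treatment; TriZol RNA, oligo(dT) RT, reporter PCR, 6-FAM primer extension, HpaI cut, CE. Gain/loss of signal vs DMSO.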

Experiment [5] can be described thus: ATG_M_06_CIS: Attagene CIS-FACTORIAL HepG2 Assay for M06 Transcription Factor (Internal Marker) (AID 2282950). Particulars: HepG2 Attagene CIS-FACTORIAL M06 internal marker reporter; actives raise or lower the signal. A digest of the protocol:
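Terse: HepG2, transient MRTU transfection (FuGene 6), 24 h dosing; total RNA, oligo(dT) RT, PCR, FAM label, HpaI cut, capillary electrophoresis; bidirectional fit vs DMSO baseline; background-control endpoint.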

In experiment [6] the target is Hypoxia-inducible factor 1-alpha (Homo sapiens) (UniProt Q16665). In words: ATG_HIF1a_CIS: Attagene CIS-FACTORIAL HepG2 Assay for human Hypoxia Inducible Factor 1 (HIF1A) (AID 2282951). As to conditions: HepG2 Attagene cis-factorial HIF1a reporter transcription; actives raise or lower the signal. An outline of the steps:
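Dosed 24 h, transfected HepG2 cells yielded total RNA whose reporter transcripts were RT-PCR-amplified and sized by capillary electrophoresis using fluorescent labelling; DMSO defined baseline, with gain and loss of signal both fitted.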

Experiment [7] deals with Hepatocyte nuclear factor 6 (Homo sapiens) (UniProt Q9UBC0). Description: ATG_HNF6_CIS: Attagene CIS-FACTORIAL HepG2 Assay for human Hepatocyte Nuclear Factor 6 (HNF6) (AID 2282952). As to conditions: HepG2 Attagene cis-factorial HNF6 reporter transcription; actives raise or lower the signal. A digest of the protocol: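 Endogenous factor activity read in transiently transfected HepG2 via promoter-regulated reporter transcripts. RNA harvested 24 h post-dosing, reverse-transcribed, PCR-amplified, FAM-labelled, HpaI-digested and resolved by capillary electrophoresis; fitted in both directions against DMSO.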
Chain of Hepatocyte nuclear factor 6 (Homo sapiens) (Q9UBC0 whole entry, looked up): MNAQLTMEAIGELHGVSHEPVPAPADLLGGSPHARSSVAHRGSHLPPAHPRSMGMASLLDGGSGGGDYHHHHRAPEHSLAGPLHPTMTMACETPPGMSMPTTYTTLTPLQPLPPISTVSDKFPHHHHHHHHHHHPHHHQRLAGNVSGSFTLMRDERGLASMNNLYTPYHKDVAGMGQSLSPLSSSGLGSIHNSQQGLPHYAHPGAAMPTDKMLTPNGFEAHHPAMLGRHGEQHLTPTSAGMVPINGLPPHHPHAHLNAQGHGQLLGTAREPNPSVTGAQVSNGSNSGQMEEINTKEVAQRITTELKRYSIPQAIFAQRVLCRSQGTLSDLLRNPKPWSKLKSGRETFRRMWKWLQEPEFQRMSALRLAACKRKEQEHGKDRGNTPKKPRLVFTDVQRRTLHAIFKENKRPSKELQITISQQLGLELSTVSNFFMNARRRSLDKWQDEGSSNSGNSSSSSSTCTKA

In experiment [8] the target is Heat shock factor protein 1 (Homo sapiens) (UniProt Q00613). In words: ATG_HSE_CIS: Attagene CIS-FACTORIAL HepG2 Assay for human Heat Shock Transcription Factor 1 (HSE) (AID 2282953). As to conditions: HepG2 HSE cis-reporter, Attagene RNA transcription; actives raise or lower the signal. A digest of the protocol:
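Read-out: fluorescence of reporter-specific RT-PCR fragments separated by capillary electrophoresis. HepG2 carrying transfected cis-element reporter units; 24 h dosing; activity fitted in both directions relative to DMSO baseline.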

Experiment [9] in a line: ATG_MRE_CIS: Attagene CIS-FACTORIAL HepG2 Assay for human Metal Responsive Element (MRE) (AID 2282954). Particulars: HepG2 MRE cis-reporter transcription, Attagene multiplex; actives raise or lower the signal. An outline of the steps: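 Multiplexed cis-reporter assay in human HepG2 liver cells, 24 h incubation with test chemical. Reporter transcripts measured by RT-PCR and capillary electrophoresis; values from bidirectional curve fitting versus DMSO.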

Experiment [10] can be described thus: ATG_PBREM_CIS: Attagene CIS-FACTORIAL HepG2 Assay for human Phenobarbital-responsive Enhancer Module (PBREM) (AID 2282955). As to conditions: HepG2 PBREM cis-reporter, Attagene multiplexed transcription; actives raise or lower the signal. An outline of the steps:
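Transfected liver-derived HepG2 cells exposed 24 h; PBREM reporter transcript quantified via RT-PCR and capillary electrophoresis, with activity in either direction referenced to DMSO.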

Experiment [11] is described as follows: ATG_PXRE_CIS: Attagene CIS-FACTORIAL HepG2 Assay for human Pregnane X Receptor Element (PXRE) (AID 2282957). Particulars: HepG2 Attagene CIS-FACTORIAL PXRE reporter, mRNA; actives raise or lower the signal. An outline of the steps: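 Reporter transcripts under endogenous PXR-responsive cis-regulation quantified from total RNA of transfected HepG2 cells 24 h post-dosing, via RT-PCR with fluorescent primer extension and capillary electrophoresis. Gain or loss of signal fitted against DMSO baseline.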

Experiment [12] in a line: ATG_PPRE_CIS: Attagene CIS-FACTORIAL HepG2 Assay for human Peroxisome Proliferator-activated Response Element (PPRE) (AID 2282958). Particulars: HepG2 PPRE cis-element reporter, Attagene transcription factor profiling; actives raise or lower the signal. A digest of the protocol: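 Measured endpoint: PPRE-controlled reporter mRNA, detected by RT-PCR and capillary electrophoresis fluorescence, from transiently transfected HepG2 cells 24 h after dosing. Curves fitted in both directions using DMSO baseline.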

Experiment [13] is described as follows: ATG_Sox_CIS: Attagene CIS-FACTORIAL HepG2 Assay for human SRY-box transcription factor (SOX) (AID 2282960). Particulars: HepG2 Attagene cis-factorial SOX reporter, mRNA; actives raise or lower the signal. A digest of the protocol: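 Gain- or loss-of-signal endpoint, fitted bidirectionally with DMSO as negative control. Based on reporter mRNA from transfected HepG2 cells harvested 24 h post-treatment and quantified via RT-PCR and capillary electrophoresis.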

The target in experiment [14] is Transcription factor Sp1 (Homo sapiens) (UniProt P08047). Description: ATG_Sp1_CIS: Attagene CIS-FACTORIAL HepG2 Assay for human Specificity Protein 1 (Sp1) (AID 2282961). Particulars: HepG2 Sp1 cis-reporter transcription, actives raise or lower the signal. A digest of the protocol:
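Endpoint reflects endogenous Sp1 transcriptional activity, not an exogenous fusion protein: HepG2 cells with transfected cis-regulated reporters, 24 h dosing, RT-PCR/capillary electrophoresis mRNA read-out, DMSO-normalised bidirectional fit.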

Experiment [15] in a line: ATG_SREBP_CIS: Attagene CIS-FACTORIAL HepG2 Assay for human Sterol Regulatory Element Binding (SREBP) (AID 2282962). As to conditions: HepG2 Attagene cis-factorial SREBP reporter, mRNA; actives raise or lower the signal. An outline of the steps:
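Endogenous factor activity is measured in HepG2 through multiplexed reporter units under cis-element control. Following a 24 h incubation, reporter transcripts are reverse-transcribed, PCR-amplified and sized by capillary electrophoresis; activity is fitted in both directions relative to DMSO.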

Experiment [16] is described as follows: ATG_TA_CIS: Attagene CIS-FACTORIAL HepG2 Assay for human TA Basal Promoter (AID 2282964). Particulars: HepG2 Attagene CIS-factorial TA basal promoter reporter; actives raise or lower the signal. A digest of the protocol: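 Transfected HepG2, 24 h compound exposure; RNA → RT-PCR → FAM primer extension → HpaI cut → CE fluorescence. Gain/loss-of-signal fitted against DMSO negative control. Background-control readout.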

Experiment [17] is described as follows: ATG_TCF_b_cat_CIS: Attagene CIS-FACTORIAL HepG2 Assay for human T-Cell-Factor with beta-catenin (TCF/b-cat) (AID 2282965). Particulars: HepG2 TCF/beta-catenin cis-reporter transcription, actives raise or lower the signal. A digest of the protocol: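 Endogenous transcription factor activity is captured through cis-promoter reporter constructs transiently introduced into human HepG2 liver cells. Induced reporter mRNA is measured after 24 h and fitted bidirectionally relative to DMSO.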

Experiment [18] addresses Paired box protein Pax-6 (Homo sapiens) (UniProt P26367). Description: ATG_Pax6_CIS: Attagene CIS-FACTORIAL HepG2 Assay for human Paired Box 6 (PAX6) (AID 2282956). Particulars: HepG2 CIS-FACTORIAL PAX6 reporter transcription, RNA readout; actives raise or lower the signal. A digest of the protocol:
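Fluorescent RT-PCR products separated by capillary electrophoresis report PAX6-linked promoter mRNA in HepG2 cells 24 h post-dose. Curves fitted bidirectionally, DMSO as negative control.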

A short description of experiment [19]: ATG_RORE_CIS: Attagene CIS-FACTORIAL HepG2 Assay for human RAR-related Orphan Receptor Element (RORE) (AID 2282959). Particulars: HepG2 Attagene cis-factorial RORE reporter, mRNA; actives raise or lower the signal. A digest of the protocol: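 Transiently transfected HepG2 reporter cells were treated 24 h. Reporter transcripts were detected by RT-PCR and capillary electrophoresis, with bidirectional fitting against DMSO.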

Experiment [20] has as its target Signal transducer and activator of transcription 3 (Homo sapiens) (UniProt P40763). In words: ATG_STAT3_CIS: Attagene CIS-FACTORIAL HepG2 Assay for human Signal Transducer and Activator of Transcription 3 (STAT3) (AID 2282963). As to conditions: HepG2, Attagene cis-factorial STAT3 reporter transcription; actives raise or lower the signal. A digest of the protocol: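 Cis-factorial format: endogenous transcription factors in HepG2 drive transfected reporter units. After 24 h treatment, reporter RNA was reverse-transcribed, amplified, FAM-labelled and HpaI-digested before CE analysis; activity scored in both directions against DMSO.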

Chain of Hypoxia-inducible factor 1-alpha (Homo sapiens) (Q16665 whole entry, looked up): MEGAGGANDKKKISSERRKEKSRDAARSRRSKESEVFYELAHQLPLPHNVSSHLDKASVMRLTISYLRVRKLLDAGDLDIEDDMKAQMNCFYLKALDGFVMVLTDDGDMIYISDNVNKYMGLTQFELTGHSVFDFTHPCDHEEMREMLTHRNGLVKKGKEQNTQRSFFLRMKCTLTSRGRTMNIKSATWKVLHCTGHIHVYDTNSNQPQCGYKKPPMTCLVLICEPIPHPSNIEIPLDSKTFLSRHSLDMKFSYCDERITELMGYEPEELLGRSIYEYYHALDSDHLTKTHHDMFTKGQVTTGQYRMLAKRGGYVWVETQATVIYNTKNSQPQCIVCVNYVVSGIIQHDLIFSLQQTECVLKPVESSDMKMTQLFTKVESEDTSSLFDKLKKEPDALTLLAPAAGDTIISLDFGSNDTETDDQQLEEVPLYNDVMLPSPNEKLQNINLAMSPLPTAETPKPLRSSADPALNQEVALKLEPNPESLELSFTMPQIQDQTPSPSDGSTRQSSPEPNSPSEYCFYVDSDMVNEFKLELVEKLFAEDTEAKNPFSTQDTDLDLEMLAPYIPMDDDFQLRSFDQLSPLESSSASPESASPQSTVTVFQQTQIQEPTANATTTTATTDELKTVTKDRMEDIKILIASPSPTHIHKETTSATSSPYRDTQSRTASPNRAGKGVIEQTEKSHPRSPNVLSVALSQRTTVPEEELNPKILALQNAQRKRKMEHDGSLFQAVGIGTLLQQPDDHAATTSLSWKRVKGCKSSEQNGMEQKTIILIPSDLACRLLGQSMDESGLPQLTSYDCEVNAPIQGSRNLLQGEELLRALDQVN
Chain of Bile acid receptor (Homo sapiens) (Q96RI1 whole entry, looked up): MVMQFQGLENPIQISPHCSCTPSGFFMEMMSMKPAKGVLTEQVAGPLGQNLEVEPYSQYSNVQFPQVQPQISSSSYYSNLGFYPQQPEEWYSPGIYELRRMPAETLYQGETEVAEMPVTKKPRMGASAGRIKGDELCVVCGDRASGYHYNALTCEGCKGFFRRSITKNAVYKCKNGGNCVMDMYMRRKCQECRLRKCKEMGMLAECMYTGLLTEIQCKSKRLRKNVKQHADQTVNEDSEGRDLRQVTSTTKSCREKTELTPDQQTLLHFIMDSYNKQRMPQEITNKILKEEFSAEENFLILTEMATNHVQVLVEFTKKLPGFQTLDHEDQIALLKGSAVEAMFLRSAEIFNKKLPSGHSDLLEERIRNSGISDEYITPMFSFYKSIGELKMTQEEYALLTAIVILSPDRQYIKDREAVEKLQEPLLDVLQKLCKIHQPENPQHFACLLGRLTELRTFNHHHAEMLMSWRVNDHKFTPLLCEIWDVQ
Chain of Transcription factor Sp1 (Homo sapiens) (P08047 whole entry, looked up, the tested form may be a part): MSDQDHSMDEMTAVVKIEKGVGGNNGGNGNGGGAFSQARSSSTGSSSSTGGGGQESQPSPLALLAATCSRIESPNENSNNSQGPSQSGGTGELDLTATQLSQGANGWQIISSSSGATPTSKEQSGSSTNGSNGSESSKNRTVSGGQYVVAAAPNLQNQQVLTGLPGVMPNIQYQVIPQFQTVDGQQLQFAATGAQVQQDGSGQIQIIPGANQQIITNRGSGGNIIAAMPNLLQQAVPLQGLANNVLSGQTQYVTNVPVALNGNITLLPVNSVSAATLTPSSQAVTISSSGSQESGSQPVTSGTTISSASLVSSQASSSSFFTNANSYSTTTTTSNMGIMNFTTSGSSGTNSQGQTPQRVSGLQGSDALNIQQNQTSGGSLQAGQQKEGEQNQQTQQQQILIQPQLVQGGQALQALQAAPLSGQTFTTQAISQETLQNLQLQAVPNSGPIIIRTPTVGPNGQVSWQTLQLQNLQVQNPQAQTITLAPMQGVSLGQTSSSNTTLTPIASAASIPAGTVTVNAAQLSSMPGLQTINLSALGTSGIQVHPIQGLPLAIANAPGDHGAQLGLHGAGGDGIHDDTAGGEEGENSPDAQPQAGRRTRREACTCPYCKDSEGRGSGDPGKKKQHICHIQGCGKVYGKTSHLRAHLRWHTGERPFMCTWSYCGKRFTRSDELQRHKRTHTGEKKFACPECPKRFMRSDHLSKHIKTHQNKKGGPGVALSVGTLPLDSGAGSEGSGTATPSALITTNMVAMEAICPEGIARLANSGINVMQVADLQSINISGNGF
Chain of Heat shock factor protein 1 (Homo sapiens) (Q00613 whole entry, looked up, the tested form may be a part): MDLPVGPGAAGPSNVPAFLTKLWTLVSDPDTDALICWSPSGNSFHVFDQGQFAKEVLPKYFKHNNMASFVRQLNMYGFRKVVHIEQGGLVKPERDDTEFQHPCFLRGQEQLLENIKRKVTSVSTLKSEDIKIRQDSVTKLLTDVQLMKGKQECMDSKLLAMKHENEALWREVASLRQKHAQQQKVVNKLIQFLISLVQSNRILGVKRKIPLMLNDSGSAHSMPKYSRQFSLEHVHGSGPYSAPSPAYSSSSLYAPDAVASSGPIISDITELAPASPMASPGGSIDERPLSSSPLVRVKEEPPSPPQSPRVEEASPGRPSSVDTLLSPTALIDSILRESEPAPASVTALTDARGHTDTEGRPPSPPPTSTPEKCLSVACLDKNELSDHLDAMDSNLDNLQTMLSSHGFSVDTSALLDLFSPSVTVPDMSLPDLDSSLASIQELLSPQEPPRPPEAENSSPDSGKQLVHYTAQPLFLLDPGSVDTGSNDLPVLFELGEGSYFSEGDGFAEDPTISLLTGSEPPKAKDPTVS
Chain of Signal transducer and activator of transcription 3 (Homo sapiens) (P40763 whole entry, looked up): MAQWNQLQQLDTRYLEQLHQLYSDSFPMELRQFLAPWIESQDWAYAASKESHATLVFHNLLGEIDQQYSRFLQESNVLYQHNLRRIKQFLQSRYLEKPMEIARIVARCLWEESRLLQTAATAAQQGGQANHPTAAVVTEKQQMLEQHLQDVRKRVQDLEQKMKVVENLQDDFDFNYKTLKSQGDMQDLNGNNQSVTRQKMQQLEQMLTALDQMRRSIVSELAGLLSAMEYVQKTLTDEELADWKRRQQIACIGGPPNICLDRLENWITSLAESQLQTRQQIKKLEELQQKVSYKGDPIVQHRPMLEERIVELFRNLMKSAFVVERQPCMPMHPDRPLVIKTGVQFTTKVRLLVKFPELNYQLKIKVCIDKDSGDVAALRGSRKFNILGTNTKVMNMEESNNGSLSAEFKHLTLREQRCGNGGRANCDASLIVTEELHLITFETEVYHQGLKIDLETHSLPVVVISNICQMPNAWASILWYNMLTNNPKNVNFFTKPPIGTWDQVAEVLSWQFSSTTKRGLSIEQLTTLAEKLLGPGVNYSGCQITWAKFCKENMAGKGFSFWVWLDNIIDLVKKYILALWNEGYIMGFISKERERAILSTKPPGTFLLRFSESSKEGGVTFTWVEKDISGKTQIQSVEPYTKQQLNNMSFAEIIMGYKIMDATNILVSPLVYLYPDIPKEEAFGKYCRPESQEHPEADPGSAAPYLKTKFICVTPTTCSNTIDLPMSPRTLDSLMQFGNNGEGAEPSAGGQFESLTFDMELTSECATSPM
Chain of Paired box protein Pax-6 (Homo sapiens) (P26367 whole entry, looked up): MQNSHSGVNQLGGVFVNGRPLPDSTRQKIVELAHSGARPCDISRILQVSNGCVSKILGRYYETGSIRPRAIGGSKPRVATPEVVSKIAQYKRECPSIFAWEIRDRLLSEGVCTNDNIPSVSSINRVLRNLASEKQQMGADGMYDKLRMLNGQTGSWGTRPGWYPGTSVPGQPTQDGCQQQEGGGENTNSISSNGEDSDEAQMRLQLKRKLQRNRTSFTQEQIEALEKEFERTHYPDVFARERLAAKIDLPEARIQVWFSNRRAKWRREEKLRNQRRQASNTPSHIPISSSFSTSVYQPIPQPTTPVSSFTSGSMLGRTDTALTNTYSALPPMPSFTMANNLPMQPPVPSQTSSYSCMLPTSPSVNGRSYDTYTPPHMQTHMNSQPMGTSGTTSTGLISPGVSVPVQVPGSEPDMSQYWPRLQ

With `CCCCCCCCOC(=O)c1ccc(C(=O)OCCCCCCCC)c(C(=O)OCCCCCCCC)c1`, the result in experiment [1], in [2], in experiment [3], in [4], in [5] and in experiment [7] was inactive. Besides, the call in [8], in [9], in experiment [10], in experiment [11], in experiment [12] and in experiment [13] was inactive. Further, the result in experiment [14], in experiment [15], in experiment [16] and in experiment [17] was inactive. The AC50 in [6] was 23.7 µM (active).

For the molecule `Clc1ccccc1Cl`, the outcome in experiment [1], in [2], in [3], in experiment [4], in experiment [5] and in [6] was inactive. The result in experiment [7], in experiment [8], in experiment [9], in [10], in [18] and in [11] was inactive. In addition, the call in experiment [12], in experiment [19], in experiment [13], in [14], in [15] and in experiment [20] was inactive. In addition, the molecule was classed as inactive in experiment [16] and in experiment [17].

Turning to `Cc1cc(N=Nc2ccccc2C)ccc1N`, the result in experiment [1], in experiment [2], in experiment [3], in [4], in experiment [5] and in [7] was inactive. Moreover, the call in experiment [13], in experiment [14], in [15], in experiment [20] and in [17] was inactive. The AC50 in experiment [6] is 24.7 µM (active); in experiment [8] it was 53.8 µM (active); in experiment [9], 27.9 µM (active); in experiment [10], 33.4 µM (active); in experiment [18], 22.4 µM (active); in experiment [11], 13.9 µM (active). For the same molecule, the values for the AC50 in experiment [12], in experiment [19] and in experiment [16] were 26.4 µM (active), 23 µM (active) and 19 µM (active), respectively.

As usually defined, the AC50 is the concentration giving half of the maximal activity seen.
